Measured values published in PubChem BioAssay (NCI).
Compounds without any hit were thinned out: in the full panel of roughly 83,000, 20% have a hit.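 Plates (96-well) were seeded with cells, treated with compound at one concentration, and incubated for 48 hours before percent growth was determined.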 Unmarked numbers belong to inactive results. Active and inactive are the calls of the source. Rule for the calls: active = growth percent below 10; inactive = the rest.

What follows are compounds tested on 786-0 renal (assay: NCI-60 one-dose screen, 48 h (100 = growth as untreated, 0 = no growth, -100 = all killed)). Conditions: 10 µM unless noted.
`CCOc1cc(/C=N\NC(=O)N/N=C/c2ccc(O)c(OCC)c2)ccc1O` was tested, and the growth was 28.6%.
`Cc1ccc(C2=C/C(=C/c3ccc(Br)cc3)C(=O)N2CCc2ccc(S(N)(=O)=O)cc2)cc1` showed a growth of 97.1%.
`Clc1ccc(N2CCN(CCCN3CCN(c4cccc(Cl)c4)CC3)CC2)cc1` was tested, and the growth was 62.4%.
In the case of `CC(C)OC(=O)Nc1cc(F)ccc1F`, the growth is reported as 103%.
Compound `C[C@H]1[C@H](C)CC[C@]2(C(=O)N3CCN(C)CC3)CC[C@]3(C)C(=CC[C@@H]4[C@@]5(C)C/C(=C/c6ccco6)C(=O)C(C)(C)[C@@H]5CC[C@]43C)[C@H]12` has a growth of 40.6% [100 µM].
In the case of `CC(C)C1=NOC(=O)C1=Cc1cn(-c2ccccc2)nc1-c1ccc(Br)cc1`, the growth is reported as 82.9%.
`C=C(CN=[N+]=[N-])[C@@H]1CC[C@]2(C)[C@H](CC[C@@H]3[C@H]4[C@H]5OC(=O)[C@@]4(CCC5(C)C)CC[C@]32C)[C@@]1(C)CCC#N` showed a growth of 87.9% [100 µM].
Work on `Nn1c(Nc2ccc(S(=O)(=O)Nc3ncccn3)cc2)nnc(/C=C/c2c(O)ccc3ccccc23)c1=O` yielded a growth of 111%.
In the case of `Nc1cc(NN=C(c2ccc(O)cc2)c2ccc(O)cc2)c([N+](=O)[O-])cc1[N+](=O)[O-]`, the growth is reported as -93.9% (active).
For `CSc1nc2c(c(=O)n1C)C1(C(=O)N(Cc3ccccc3)c3ccccc31)c1c(nc(SC)n(C)c1=O)N2`, the growth was 113%.
With `NNC(=O)c1ccc(C(=O)NN)cc1` the growth was 114%.
For `COc1cc(Cl)cc(-c2nn(C(=O)NS(=O)(=O)c3ccccc3)cc2-c2ccncc2)c1`, the growth was 70.9%.
With `CCN(CC)CC(C)Nc1ccc(C)c2sc3ccccc3c(=O)c12` (stereo not drawn) the growth was 53.1%.
For `COc1ccc2c3ccnc(C(F)(F)F)c3n(CCCCN)c2c1`, the growth was 54.5%.
`COc1ccc(C2CC(c3cc(OC)c(OC)c(OC)c3)=NN2C(C)=O)cc1OCC(=O)Nc1nc2ccc(C(F)(F)F)cc2s1` (stereo not drawn) showed a growth of 60.1%.
`COC(=O)C(=Cc1ccccc1[N+](=O)[O-])C(=O)OC` showed a growth of 41.3%.
Work on `C=CCCCCOc1ccccc1-c1cnc(OCCCCC=C)n1C` yielded a growth of 107%.
Work on `O=C(O)c1cccc(CN2CCN(c3cc4c(cc3F)c(=O)c(C(=O)O)cn4C3CC3)CC2)c1O` yielded a growth of 102%.
For `Cc1cc(C)c(O)c(CNCCCCCCNCc2cc(C)cc(C)c2O)c1`, the growth was 54.5%.
`Cc1cnc(N)nc1OCC(C)(C)CNC(=O)c1cccc(-c2ccc(S(=O)(=O)Nc3ccc4c(c3)N(C(=O)C3CC3)CCC4)cc2)c1` gave a growth of 90.6%.
`CCOc1cc(NC(=O)c2ccccc2)c(OCC)cc1N` gave a growth of 110%.
`CCN(CC)c1ccc(/C=C/c2ccc3cc(C)ccc3[n+]2CC)cc1` showed a growth of 16.2%.
In the case of `O=C1COCCN1c1ccc(NCc2cn(Cc3ccccc3)c3ccccc23)cc1`, the growth is reported as 95.3%.
For `c1nc(N2CCOCC2)c2[nH]ccc2n1`, the growth was 101%.
`O=C(Nc1cccc2cccnc12)c1cc(C(=O)c2ccc(Cl)cc2)n2ccc(-c3ccncc3)cc12` gave a growth of 103%.
For `COc1cc2c(c(OC)c1)C1c3cc(OC)ccc3NC(=O)N1CC2` (stereo not drawn), the growth was 95.6%.
In the case of `CC[C@]1(O)CC2CN(CCc3c([nH]c4ccccc34)[C@@](C(=O)OC)(c3cc4c(cc3OC)N(C=O)[C@H]3[C@@](O)(C(=O)OC)[C@H](OC(C)=O)[C@]5(CC)C=CCN6CC[C@]43[C@@H]65)C2)C1` (stereo partly drawn), the growth is reported as 16.8%.
`CC(C)C1=NOC(=O)C1=Cc1cn(-c2ccco2)nc1-c1ccccc1` showed a growth of 89.1%.
In the case of `COC(=O)[C@H](CC(C)C)NC(=O)NC(=O)NC(=O)CI`, the growth is reported as -73.5% (active).
In the case of `O=C1NC(=O)C(Cc2ccc(OCc3ccc(-c4cc(F)c(F)c(F)c4)cc3)cc2)S1` (stereo not drawn), the growth is reported as 95.5%.
`NC(=O)CC1C=CCC1` (stereo not drawn) showed a growth of 96.5%.
Compound `CC(C)C1=NOC(=O)C1=Cc1cn(-c2ccccc2)nc1-c1ccccc1` has a growth of 72.9%.
In the case of `COc1ccc2c(c1)c(-c1noc(C(=O)c3cn(C)c4ncc(Br)cc34)n1)cn2C`, the growth is reported as 59%.
For `C#C[C@]1(O)CC[C@H]2[C@@H]3CC=C4c5nc(Nc6ccccn6)sc5CC[C@]4(C)[C@H]3CC[C@@]21C`, the growth was -69.6% (active).
In the case of `O=C1CN(Cc2ccc(C(=O)NO)cc2)C(=O)[C@@H](Cc2ccccc2)N1`, the growth is reported as 95.8%.
In the case of `COC(=O)[C@]1(C)CC[C@]2(C)CC[C@]3(C)C(=CC(=O)[C@@H]4[C@@]5(C)CCC(=O)NC(C)(C)[C@@H]5CC[C@]43C)[C@@H]2C1`, the growth is reported as -70.9% [100 µM] (active).
In the case of `O=C(CSc1nc2ccc([N+](=O)[O-])cc2[nH]1)Nc1cccc(Cl)c1`, the growth is reported as 28.6%.
With `CCn1cc(-c2ccnc(NCCNS(=O)(=O)c3cccc4ccccc34)c2)c(-c2cccc(O)c2)n1` the growth was 92.3%.
